In PubChem BioAssay (NCATS):
Records with an inconclusive call do not appear. Calls of active or inactive are those of the source. Unless noted, calls come from the whole dose curve; as a rule, active = well fitted curve in the direction sought with a large enough effect; inconclusive = small, poorly fitted or top-dose-only effect, or another doubt; inactive = no such curve, though single readings can be large; an effect the other way counts as inactive or inconclusive.

Assays:
[1] = S16 Schwann cell PMP22 intronic element beta-lactamase assay (AID 624044; calls by dose curve;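 note: 0% = DMSO and -100% = potassium clavulanate positive control; nearly all actives have a fitted effect of over 15% in size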)
Summary of the method: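 Rat S16 Schwann cells with beta-Lac driven by a PMP22 intronic element, compound-treated 24 h at 37 °C. LiveBLAzer FRET B/G read: 460 nm normalized to potassium clavulanate vs DMSO; 535 nm FRET as viability; concentration-effect curves classified.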

[2] = qHTS assay for small molecule activators of the p53 signaling pathway (AID 651743; active = well fitted activation curve with a large enough effect in the signal ratio, not every such curve was filed as active; the % refers to the signal ratio; note: % of control where 0% means no effect); settings: HCT-116 p53RE-bla, beta-lactamase FRET ratio, 16 h; activation: stronger effect = higher value
Summary of the method: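 Screen for p53 pathway agonists uses stably transfected p53RE-bla HCT-116 cells, 4,000 per well, treated 16 h at 37 C with compounds in DMSO.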

[3] = qHTS assay for small molecule activators of the nuclear factor-kappa B (NF-kB) signaling pathway (AID 651749; active = well fitted activation curve with a large enough effect in the signal ratio; the % refers to the signal ratio; note: % of control where 0% means no effect); settings: NF-kB-bla ME-180 cells, beta-lactamase FRET ratio, 16 h; stronger effect = higher value
Summary of the method: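 Stably transfected ME-180 line; NF-kB response element upstream of beta-lactamase. Treatment: compound or DMSO, 16 hr. Detection: fluorescent FRET substrate.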

[4] = qHTS assay for small molecule disruptors of the mitochondrial membrane potential - 1 hr assay (AID 651754; calls by dose curve; note: % is set by controls: 0 for no effect and ±100 for the full control effect; nearly all actives have a fitted effect of over 35% in size)
Summary of the method: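 HepG2 cells, attached overnight at 37C, were exposed to compound or DMSO vehicle for 1 hr at 37C, 5% CO2, then stained with Mito-MPS dye for 30 min. Red aggregate versus green monomer fluorescence reports membrane potential.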

[5] = qHTS assay for small molecule disruptors of the mitochondrial membrane potential - 5 hr assay (AID 651755; calls by dose curve; note: % is set by controls: 0 for no effect and ±100 for the full control effect; nearly all actives have a fitted effect of over 40% in size)
Summary of the method: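 HepG2, 2,000 cells/well, overnight attach; cpd or DMSO 5 hr, 37C/5% CO2; Mito-MPS 30 min 37C; fluor 490/535 + 540/590 nm.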

[6] = target: Tumor necrosis factor (Homo sapiens) (UniProt P01375); assay: qHTS assay to identify small molecules that stimulate Tumor Necrosis Factor-alpha (TNF-alpha) secretion (AID 651757; active = well fitted curve in the direction sought with a large enough effect in the signal ratio; the % refers to the signal ratio; note: potency is the fitted concentration of half-maximal effect)
Summary of the method: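 THP-1 cells were exposed to compounds for 17 hrs at 37 C, after which secreted TNF-alpha was measured by homogeneous HTRF (TR-FRET) using cryptate- and XL665-labeled anti-TNF-alpha antibodies, read after 3 hr at room temperature.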

[7] = qHTS assay for environmental chemicals that activate the Aryl hydrocarbon Receptor (AhR) signaling pathway (AID 651777); settings: 1A2-DRE human hepatoma cells, luciferase, 24 h; activation: stronger effect = higher value; note: % of control where 0% means no effect; nearly all actives have a fitted effect of over 15% in size
Summary of the method: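 Measured luciferase activity, read 30 min after One-Glo addition at room temperature, from human hepatoma cells bearing a dioxin response element–CYP1A2 promoter reporter and exposed to compound for 24 hr at 37 C.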

[8] = target: Peroxisome proliferator-activated receptor alpha (Homo sapiens) (UniProt Q07869); assay: qHTS assay for small molecule agonists of the peroxisome proliferator-activated receptor alpha (PPARalpha) signaling pathway (AID 651778); settings: PathHunter PPARalpha complementation, chemiluminescence, 6 h; stronger effect = higher value; note: % of control where 0% means no effect
Summary of the method: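 Chemiluminescence from complemented enzyme reported PPARalpha activation in cells after 6 hr of compound treatment at 37 C. The detection reagent was incubated for 60 min at room temperature, and compounds were scored as agonists.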

[9] = qHTS assay for small molecule agonists of the antioxidant response element (ARE) signaling pathway measured by Nrf2-dependant transcriptional activity (AID 720636; active = well fitted curve in the direction sought with a large enough effect in the repeat runs; an effect the other way counts as inactive or inconclusive;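 note: HepG2 cells with an ARE-driven luciferase reporter; % of control where 0% means no effect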)
Summary of the method: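 In HepG2 cells engineered with an Nrf2-responsive luciferase gene, ARE induction was quantified as luminescence after 16 hr compound treatment at 37 C.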

[10] = qHTS assay for small molecule antagonists of the retinoid-related orphan receptor gamma (ROR-gamma) signaling pathway - cell viability counter screen (AID 720652; active = well fitted curve in the direction sought with a large enough effect in the repeat runs; an effect the other way counts as inactive or inconclusive;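 note: CHO reporter cells with doxycycline-induced ROR-gamma expression; compound exposure lasted 16 hr before ATP read; % is set by controls: 0 for no effect and ±100 for the full control effect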)
Summary of the method: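 Counter screen in CHO cells carrying TET-inducible ROR-gamma and an ROR response element-luciferase reporter; cells plated 5 hr, compound pinned, doxycycline added, then 16 hr at 37 C. Viability read as intracellular ATP by CellTiter-Glo luminescence.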

[11] = qHTS assay for small molecule agonists of the antioxidant response element (ARE) signaling pathway measured by Nrf2-dependant transcriptional activity - cell viability counter screen (AID 720653; active = well fitted curve in the direction sought with a large enough effect in the repeat runs; an effect the other way counts as inactive or inconclusive; note: % is set by controls: 0 for no effect and ±100 for the full control effect); settings: ARE-bla HepG2 viability, CellTiter-Glo ATP luminescence, 16 h; stronger effect = lower value
Summary of the method: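 Cytotoxicity counter screen: intracellular ATP quantified by CellTiter-Glo luminescence in the same ARE-bla HepG2 plates, after 16 h compound exposure and a 2 h beta-lactamase substrate step.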

[12] = qHTS assay for cell viability of HEK293 cells (AID 743288); settings: ATP luminescence (CellTiter-Glo), 18 h, stronger effect = lower value; note: % is set by controls: 0 for no effect and ±100 for the full control effect; nearly all actives have a fitted effect of over 50% in size
Summary of the method: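 HEK293 parental, 2,000 cells/well; ≥5 h pre-incubation 37 C; pintool compound addition; 18 h, 37 C; CellTiter-Glo 30 min RT; luminescence read.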

[13] = qHTS assay for cell viability of the p53RE-bla HCT-116 cell line (AID 743292); note: % is set by controls: 0 for no effect and ±100 for the full control effect; nearly all actives have a fitted effect of over 55% in size
Summary of the method: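 Intracellular ATP of p53RE-bla HCT-116 cells measured by luciferase luminescence following 16 h compound incubation at 37 C; DMSO-only wells served as vehicle controls.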

[14] = qHTS to identify inhibitors of the type 1 interferon - major histocompatibility complex class I in skeletal muscle: primary screen against the NCATS Mechanism Interrogation Plate v5.0 (MIPE) Libary (AID 1347411);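 note: plate controls were vehicle for no effect and reference inhibitor for full effect; nearly all actives have a fitted effect of over 65% in size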
Summary of the method: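 Immortalized human C25cl48 myoblasts with HiBit knocked into endogenous HLA-B*08:01 were stimulated with 4.0 ng/ml IFN-beta and exposed to compounds (11-point 1:3 titration, top 46 uM final) for 24 hrs at 37 C; HiBiT lytic luminescence measured.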

[15] = Primary qHTS for inhibitors of nuclear receptor binding SET domain protein 2 (NSD2) in an isogenic RCH-ACV NSD2 p.E1099K mutant (9B) (AID 1645876); note: % is set by controls: 0 for no effect and ±100 for the full control effect; nearly all actives have a fitted effect of over 70% in size
[16] = Primary qHTS for inhibitors of nuclear receptor binding SET domain protein 2 (NSD2) in an RCH-ACV wild type WT cells (2C) (AID 1645877); note: % is set by controls: 0 for no effect and ±100 for the full control effect; nearly all actives have a fitted effect of over 70% in size
[17] = target: Glutathione peroxidase 1 (Homo sapiens) (UniProt P07203); assay: Primary qHTS Assay for Inhibitors of Recombinant Selenoprotein Glutathione Peroxidase 1 (GPX1) (AID 1845191); note: % is set by controls: 0 for no effect and ±100 for the full control effect; nearly all actives have a fitted effect of over 65% in size
Summary of the method: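 10 nM GPX1 + cpd, 30 min RT; start w/ 1 mM GSH, 0.5 mM cumene hydroperoxide, 0.5 mM NADPH, 100 nM GR, 0.01% BSA; buffer 50 mM Tris-HCl pH 7.5, 2 mM EDTA, 150 mM NaCl; Fl 340/450, 0 & 15 min.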

[18] = target: Phospholipid hydroperoxide glutathione peroxidase GPX4 (Homo sapiens) (UniProt P36969); assay: Primary qHTS Assay for Inhibitors of Recombinant Selenoprotein Glutathione Peroxidase 4 (GPX4) (AID 1845192); settings: outcome: dose series up to 50 µM unless noted; note: % is set by controls: 0 for no effect and ±100 for the full control effect; nearly all actives have a fitted effect of over 65% in size
Summary of the method: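 NADPH consumption, followed by fluorescence at 340/450 nm between 0 and 15 min, reports GPX4 activity via coupled glutathione reductase (100 nM). Enzyme 200 nM was pre-exposed to compound 30 min; 0.5 mM cumene hydroperoxide and 1 mM GSH served as substrates.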

[19] = qHTS drug screen for cell cycle checkpoint inhibitors in PARPi-resistant BRCA-mutant ovarian cancer cell lines. (AID 1963452; calls by dose curve); settings: PEO1/OlaR viability, CellTiter-Glo luminescence, 96 h, stronger effect = lower value
Summary of the method: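 PEO1, PEO4 and PEO1/OlaR ovarian cancer cells, 600 per well, exposed 96 h at 37C to a dilution series. Viability read by CellTiter-Glo luminescence, normalized to DMSO and empty wells; activity summarized as Z-AUC.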

[20] = qHTS profiling for inhibitors of Plasmodium falciparum proliferation (AID 504749);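 note: 0% = DMSO vehicle and full inhibition = artemisinin control; nearly all actives have a fitted effect of over 60% in size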; settings: P. falciparum in erythrocytes, SYBR Green DNA, 72 h; at 28.7 µM (top of the series); parasite line A
Summary of the method: (§1)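 Three-day growth assay of blood-stage parasites in erythrocytes (0.3% parasitemia, 2.5% hematocrit) at 37 C, 5% CO2, quantified by SYBR Green DNA staining after overnight detergent lysis.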

[21] = test system: 7G8; assay: as above; settings: P. falciparum in erythrocytes, SYBR Green DNA, 72 h; series mostly up to 28.7 µM
Summary of the method: as §1

[22] = test system: AA1029; assay: as above; settings: P. falciparum in erythrocytes, SYBR Green DNA, 72 h; series mostly up to 28.7 µM
Summary of the method: as §1

[23] = test system: AS120; assay: as above; settings: P. falciparum in erythrocytes, SYBR Green DNA, 72 h; series mostly up to 28.7 µM
Summary of the method: as §1

[24] = test system: ATS189; assay: as above; settings: P. falciparum in erythrocytes, SYBR Green DNA, 72 h; series mostly up to 28.7 µM
Summary of the method: as §1

[25] = test system: ATS95; assay: as above; settings: P. falciparum in erythrocytes, SYBR Green DNA, 72 h; series mostly up to 28.7 µM
Summary of the method: as §1

[26] = test system: C2A; assay: as above; settings: P. falciparum in erythrocytes, SYBR Green DNA, 72 h; series mostly up to 28.7 µM
Summary of the method: as §1

[27] = test system: CP185; assay: as above; settings: P. falciparum in erythrocytes, SYBR Green DNA, 72 h; series mostly up to 28.7 µM
Summary of the method: as §1

[28] = test system: CP191; assay: as above; settings: P. falciparum in erythrocytes, SYBR Green DNA, 72 h; series mostly up to 28.7 µM
Summary of the method: as §1

[29] = test system: CP192; assay: as above; settings: P. falciparum in erythrocytes, SYBR Green DNA, 72 h; series mostly up to 28.7 µM
Summary of the method: as §1

[30] = test system: CP194; assay: as above; settings: P. falciparum in erythrocytes, SYBR Green DNA, 72 h; series mostly up to 28.7 µM
Summary of the method: as §1

[31] = test system: CP201; assay: as above; settings: P. falciparum in erythrocytes, SYBR Green DNA, 72 h; series mostly up to 28.7 µM
Summary of the method: as §1

[32] = test system: CP203; assay: as above; settings: P. falciparum in erythrocytes, SYBR Green DNA, 72 h; series mostly up to 28.7 µM
Summary of the method: as §1

[33] = test system: CP211; assay: as above; settings: P. falciparum in erythrocytes, SYBR Green DNA, 72 h; series mostly up to 28.7 µM
Summary of the method: as §1

[34] = test system: CP217; assay: as above; settings: P. falciparum in erythrocytes, SYBR Green DNA, 72 h; series mostly up to 28.7 µM
Summary of the method: as §1

[35] = test system: CP237; assay: as above; settings: P. falciparum in erythrocytes, SYBR Green DNA, 72 h; series mostly up to 28.7 µM
Summary of the method: as §1

[36] = test system: CP238; assay: as above; settings: P. falciparum in erythrocytes, SYBR Green DNA, 72 h; series mostly up to 28.7 µM
Summary of the method: as §1

[37] = test system: CP247; assay: as above; settings: P. falciparum in erythrocytes, SYBR Green DNA, 72 h; series mostly up to 28.7 µM
Summary of the method: as §1

Sequence of Peroxisome proliferator-activated receptor alpha (Homo sapiens) (Q07869 whole entry, looked up): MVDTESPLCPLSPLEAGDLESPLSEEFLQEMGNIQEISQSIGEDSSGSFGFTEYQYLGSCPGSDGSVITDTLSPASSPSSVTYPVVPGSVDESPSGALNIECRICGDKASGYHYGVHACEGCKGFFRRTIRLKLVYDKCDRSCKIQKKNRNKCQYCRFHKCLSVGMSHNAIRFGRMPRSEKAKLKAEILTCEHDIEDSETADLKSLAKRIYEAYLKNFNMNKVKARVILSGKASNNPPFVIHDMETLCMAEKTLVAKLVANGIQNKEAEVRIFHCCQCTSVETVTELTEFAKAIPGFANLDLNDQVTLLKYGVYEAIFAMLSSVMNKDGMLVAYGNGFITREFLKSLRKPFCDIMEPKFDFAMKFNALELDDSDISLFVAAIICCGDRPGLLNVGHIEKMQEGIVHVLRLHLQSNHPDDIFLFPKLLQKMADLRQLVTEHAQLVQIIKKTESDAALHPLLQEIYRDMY
Sequence of Glutathione peroxidase 1 (Homo sapiens) (P07203 whole entry, looked up): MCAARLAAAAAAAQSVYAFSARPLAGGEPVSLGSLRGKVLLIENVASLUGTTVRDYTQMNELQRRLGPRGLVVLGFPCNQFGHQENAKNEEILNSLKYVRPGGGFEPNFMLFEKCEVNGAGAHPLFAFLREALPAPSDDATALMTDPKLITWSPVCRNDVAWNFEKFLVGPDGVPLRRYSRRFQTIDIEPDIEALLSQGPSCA
Sequence of Phospholipid hydroperoxide glutathione peroxidase GPX4 (Homo sapiens) (P36969 whole entry, looked up): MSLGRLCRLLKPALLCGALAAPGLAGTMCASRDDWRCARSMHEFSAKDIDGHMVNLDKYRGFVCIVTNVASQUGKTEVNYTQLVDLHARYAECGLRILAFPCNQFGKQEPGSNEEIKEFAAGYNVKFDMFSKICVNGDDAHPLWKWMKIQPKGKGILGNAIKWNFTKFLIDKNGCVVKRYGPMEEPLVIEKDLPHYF
Sequence of Tumor necrosis factor (Homo sapiens) (P01375 whole entry, looked up): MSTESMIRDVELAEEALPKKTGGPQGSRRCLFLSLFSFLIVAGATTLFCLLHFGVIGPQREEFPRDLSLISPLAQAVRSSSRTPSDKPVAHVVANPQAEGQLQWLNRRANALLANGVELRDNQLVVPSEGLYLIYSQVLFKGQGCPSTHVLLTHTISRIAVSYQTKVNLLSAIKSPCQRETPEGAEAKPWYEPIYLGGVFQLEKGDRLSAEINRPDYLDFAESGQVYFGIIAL

C[C@@H]1[C@H](O)[C@@H](C)/C=C/C=C/C=C/C=C/C=C/C=C/C=C/[C@H](O[C@@H]2O[C@H](C)[C@@H](O)[C@H](N)[C@@H]2O)C[C@@H]2O[C@](O)(C[C@@H](O)C[C@@H](O)[C@H](O)CC[C@@H](O)C[C@@H](O)CC(=O)O[C@H]1C)C[C@H](O)[C@H]2C(=O)O
1.65: Z-AUC ([19]; measured here: PEO1 parental Z-AUC)
1.61: Z-AUC ([19]; measured here: PEO4 Z-AUC)
active: Potency [6] 42.2 µM
inactive: outcome [1] | activation [2] 0.804% | activation [3] -0.187% | Potency [4] | Potency [5] | activation [7] 0.282% | max response [8] 6.84% | outcome [9] | outcome [10] | max response [11] -15.2% | max response [12] -1.04% | Potency [13] | Potency [14] | Potency [15] | Potency [16] | Potency [17] | Potency [18] | Z-AUC [19] 1.47 | activity, negative = inhibition [20] -1.42% | Potency [21] | Potency [22] | Potency [23] | Potency [24] | Potency [25] | Potency [26] | Potency [27] | Potency [28] | Potency [29] | Potency [30] | Potency [31] | Potency [32] | Potency [33] | Potency [34] | Potency [35] | Potency [36] | Potency [37]
